target: D(2) dopamine receptor (Homo sapiens) (UniProt P14416); assay: HTS Assay for Allosteric Antagonists of the Human D2 Dopamine Receptor: Hit Validation in primary assay; conditions: HEK293 TREx D2, calcium flux, dopamine EC80 antagonism; series mostly up to 41.8 µM; activity change, negative = inhibition: at the top concentration
Text: Dopamine receptors (DARs) are involved in the etiology and/or therapy of a number of neuropsychiatric and endocrine disorders. For instance, all receptor-based antiparkinsonian drugs work via stimulating the D2 DAR subtype whereas all FDA-approved antipsychotic agents are antagonists of this receptor. […] There are three different types of allosteric modulators that we are seeking, two of which will stimulate or augment receptor signaling, allosteric agonists and potentiators, while the third, allosteric antagonists, will attenuate receptor signaling. The present primary screening assay measures compound antagonism after an EC80 addition of dopamine by tracking calcium flux in a […], inducible Hek293 Trex D2 cell line. NIH Chemical Genomics Center [NCGC] NIH Molecular Libraries Probe Centers Network [MLPCN] MLPCN Grant: NS064831 Assay Submitter (PI): David Sibley
Freshly passaged cells are plated in 1536 well black, clear bottom plates at a density of 4000 cells/well in 3 ul of complete media containing 1x tetracycline inducer. After an overnight incubation at 30 C in 5% CO2, cells are loaded with 2 ul of the no wash Calcium Assay Kit (ABD Bioquest) and incubated at room temperature for 30 to 90 minutes before it's read.

D(2) dopamine receptor (Homo sapiens), sequence (P14416 whole entry, looked up): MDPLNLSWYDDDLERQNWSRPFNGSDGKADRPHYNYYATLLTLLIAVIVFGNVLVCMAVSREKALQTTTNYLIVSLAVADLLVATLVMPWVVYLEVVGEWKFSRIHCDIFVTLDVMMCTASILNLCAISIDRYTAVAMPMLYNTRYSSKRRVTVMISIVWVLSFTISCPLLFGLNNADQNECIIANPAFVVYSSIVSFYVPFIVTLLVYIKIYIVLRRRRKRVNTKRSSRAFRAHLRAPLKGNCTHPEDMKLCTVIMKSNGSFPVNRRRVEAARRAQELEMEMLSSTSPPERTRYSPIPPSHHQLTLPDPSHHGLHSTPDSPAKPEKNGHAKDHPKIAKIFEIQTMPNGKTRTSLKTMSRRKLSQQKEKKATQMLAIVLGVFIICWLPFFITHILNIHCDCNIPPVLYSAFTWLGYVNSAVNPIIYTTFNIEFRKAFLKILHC

Activity change, negative = inhibition, inactive:
C[C@]12CCC3c4ccc(OS(=O)(=O)O)cc4CCC3C1CCC2=O (some centres not stated) 28.3%
NCC1O[C@@H](OC2C(N)C[C@H](N)[C@@H](O[C@H]3OC(CO)C(O)C(N)C3O)C2O)C(N)C(O)C1O (some centres not stated) 40.9%
COc1ccc(-c2c(O)c3c(OC)c4c(cc3oc2=O)OC(C)(C)C=C4)cc1 34.9%
CC1=CC(=O)c2ccccc2C1=O 28%
COc1cc(OC)c2ccc(=O)oc2c1 27%
O=C(OCc1ccccc1)c1ccccc1 18.9%
CC(=O)OC1CC2C(C)(C)C(O)CC(O)[C@@]2(C)C2CC[C@@]3(C)C(=CC(=O)OC3c3ccoc3)[C@]12C (some centres not stated) 15.4%
CC(C)(C)NCC(O)c1cc(O)cc(O)c1 (configuration not stated) 20.4%
CC(C)c1c(O)ccc2c1CCC1[C@@](C)(C=O)CCC[C@@]21C (some centres not stated) 35.8%
CCCCCCCCCCCC1=C(O)C(=O)C=C(O)C1=O 42.8%
NS(=O)(=O)c1cc(C2(O)NC(=O)c3ccccc32)ccc1Cl (configuration not stated) 27.7%
COc1ccc2cc3[n+](cc2c1OC)CCc1cc2c(cc1-3)OCO2 40.3%
O=C(O)c1cc(=O)c2ccccc2[nH]1 -4.72%
CCCCNc1ccc(C(=O)OCCN(C)C)cc1 7.23%
Cc1cc(C)nc(NS(=O)(=O)c2ccc(N)cc2)n1 15.7%
CC1OC(OC2C(CO)OC(OC3C(CO)OC(O)C(O)C3O)C(O)C2O)C(O)C(O)C1NC1C=C(CO)C(O)C(O)C1O (configuration not stated) -16.7%
CC(CCC(=O)O)C1CCC2C3CC[C@H]4CC(O)CC[C@@]4(C)C3CC[C@@]12C (some centres not stated) 2.2%
